Measurements from PubChem BioAssay (NCI).
Compounds without any hit were thinned out: in the full panel of roughly 83,000, 20% have a hit.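 Growth was measured after 48 h exposure to one concentration of compound in 96-well plates. Values under 10 count as active.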 Values without a mark were called inactive. Active and inactive are the calls of the source.

How the values were obtained:
Assay in all cases: NCI-60 one-dose screen, 48 h (100 = growth as untreated, 0 = no growth, -100 = all killed)
Settings in all cases: 10 µM unless noted
[1] = tested on: NCI-H23 lung
[2] = tested on: NCI-H226 lung
[3] = tested on: HOP-62 NSCLC
[4] = tested on: NCI-H460 lung
[5] = tested on: HOP-92 NSCLC
[6] = tested on: NCI-H522 lung
[7] = tested on: A549/ATCC NSCLC
[8] = tested on: 786-0 renal
[9] = tested on: COLO 205 colon
[10] = tested on: DU-145 prostate
[11] = tested on: K-562 leukemia
[12] = tested on: MALME-3M melanoma
[13] = tested on: MDA-MB-231 breast
[14] = tested on: RXF 393 renal
[15] = tested on: SF-268 CNS
[16] = tested on: SF-295 CNS
[17] = tested on: SF-539 CNS
[18] = tested on: UACC-257 melanoma
[19] = tested on: M14 melanoma

Row | SMILES | growth [1] | growth [2] | growth [3] | growth [4] | growth [5] | growth [6] | growth [7] | growth [8] | growth [9] | growth [10] | growth [11] | growth [12] | growth [13] | growth [14] | growth [15] | growth [16] | growth [17] | growth [18] | growth [19]
1 | CC(=O)c1c(C)nc(SCC(=O)Nc2cccc(O)c2)n1-c1ccc(Cl)cc1 | 94.3% | 107% | 105% | 94.5% | 100% | 83.9% | 96.2% | 102% | 118% | 103% | 105% | 90.8% | 82.1% | 92% | 96.2% | 97.4% | 105% | 101% | 94.4%
2 | COC(=O)[C@]1(C)CCC[C@]2(C)[C@H]3C[C@H]4C(C(C)C)=C[C@]3(CC[C@H]21)[C@@H]1C(=O)CC[C@H](OCCC#N)[C@@H]14 | 84.7% | 74.3% | 95% | 94.7% | 76.6% | 89.9% | 92.2% | 81% | 85.2% | 89.2% | 89.9% | 85.9% | 73.9% | 55.5% | 74.3% | 77.7% | 91.7% | 99.1% | 82.5%
3 | COc1ccc(Nc2nc(-c3cc(O)c(C)c(C)c3O)cs2)cc1 | 78.1% | 96.3% | 69.9% | 39% | 90.5% | 34.8% | 58% | 102% | 115% | 87.3% | 23.9% | 95.2% | 88.5% | 78.7% | 64.7% | 84.1% | 81.6% | 98.1% | 76.2%
4 | O=C1C(Cl)=C(NCCCCCCNC2=C(Cl)C(=O)c3ccccc3C2=O)C(=O)c2ccccc21 | 61.8% | 102% | 112% | 94.8% | 86.2% | 90.7% | 102% | 114% | 86.2% | 104% | 69.7% | 88.8% | 78.2% | 123% | 98.2% | 114% | 115% | 75% | 87.9%
5 | C1CCC([PH+](C2CCCCC2)C2CCCCC2[PH+](C2CCCCC2)C2CCCCC2)CC1.[Au].[CH-]1CCCCC1C1CCCC[N-]1 (configuration not stated) | -31% (active) | -35.1% (active) | -39.9% (active) | -69.8% (active) | -38.5% (active) | -51% (active) | -56.8% (active) | -64.6% (active) | -62% (active) | -52.8% (active) | -0.185% (active) | -44.3% (active) | -27.6% (active) | -92.4% (active) | -55% (active) | -42.9% (active) | -90.4% (active) | -53.8% (active) | -41.3% (active)
6 | CCOC(=O)c1cc(C)n(-c2ccc(C(=O)O)cc2)c1C | 89.4% | 98.6% | 88.1% | 44.1% | 100% | 65.8% | 91.4% | 101% | 89.8% | 7.16% (active) | 116% | 130% | 80% | 80.8% | 92.3% | 90.7% | 105% | 96.5% | 89.7%
7 | COc1ccc(C2=C(Br)C(=O)c3nc(C)ccc3C2=O)cc1 | 88.1% | 83% | 86.8% | 95.7% | 78% | 24% | 98% | 103% | 0.376% (active) | 105% | 36.7% | 91.7% | 73.2% | 95.2% | 94.6% | 105% | 94.8% | 64.2% | 92.8%
8 | CC(=O)O[C@H]1CC2CCC3C(CC[C@@]4(C)C3C[C@H]([N+]3(C)CCCCC3)[C@@H]4OC(C)=O)[C@@]2(C)C[C@@H]1N1CCCCC1 (some centres not stated) | 102% | 106% | 114% | 111% | 86.5% | 95.8% | 101% | 106% | 104% | 120% | 104% | 121% | 91% | 113% | 115% | 96.4% | 110% | 98% | 106%
